# This is part of a sample that, as a whole, favours compounds with a hit. Of some 79,000 tested, about 15% had one in any assay. Values without a mark were called inactive. Active and inactive are the calls of the source. Cut-off read from the data, not from the text of the source: active = growth inhibition above about 70%; inactive = the rest.
# Legend:
# [1] = NCI Yeast Anticancer Drug Screen. Data for the rad52 strain (AID 147);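 note: 0% = growth of vehicle-treated control cultures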; settings: S. cerevisiae rad52 mutant growth inhibition, active compounds read high
# Method in brief: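 Genetically altered yeast (DNA damage repair defect) treated with compound; inhibition calculated relative to vehicle.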
# [2] = NCI Yeast Anticancer Drug Screen. Data for the wt1 strain (AID 149);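 note: 0% = growth of vehicle-treated wt1 cultures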; settings: S. cerevisiae wt1 strain (SPY 50644) growth inhibition, active compounds read high
# Method in brief: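 Each compound is tested on wt1 yeast and the loss of growth versus vehicle gives the inhibition value.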
# [3] = NCI Yeast Anticancer Drug Screen. Data for the rad50EPP+ strain (AID 151);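 note: 0% = growth of vehicle-treated control cultures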; settings: S. cerevisiae rad50 mutant strain, active compounds read high
# Method in brief: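 Strain rad50EPP+; compound exposure; % growth inhibition vs vehicle.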
# [4] = NCI Yeast Anticancer Drug Screen. Data for the mgt1 strain (AID 153); settings: S. cerevisiae mgt1 mutant growth inhibition, active compounds read high
# Method in brief: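 Read-out: yeast growth inhibition vs vehicle control. Strain mgt1, drawn from a panel altered in DNA damage repair or cell cycle control.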
# [5] = NCI Yeast Anticancer Drug Screen. Data for the rad50 strain (AID 155);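 note: 0% = growth of vehicle-only cultures of the same strain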; settings: S. cerevisiae rad50 strain growth inhibition, active compounds read high
# Method in brief: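 Vehicle-treated cultures provide the reference for the growth inhibition reported for compound-exposed, repair-deficient yeast.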
# [6] = NCI Yeast Anticancer Drug Screen. Data for the mec2-1 strain (AID 157); settings: S. cerevisiae mec2-1 strain, active compounds read high
# Method in brief: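 Cells of the genetically defined mec2-1 yeast strain are incubated with test compound. Inhibition of growth is calculated against vehicle-treated controls.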
# [7] = NCI Yeast Anticancer Drug Screen. Data for the rad14 strain (AID 159);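 note: 0% = growth of vehicle-treated control cultures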; settings: S. cerevisiae rad14 strain growth inhibition, active compounds read high
# Method in brief: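 Inhibition of growth is reported for a repair-deficient yeast mutant following compound treatment, calculated relative to cultures that received vehicle.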
# [8] = NCI Yeast Anticancer Drug Screen. Data for the sgs1 mgt1 strain (AID 161);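 note: 0% = growth of cultures given vehicle only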; settings: S. cerevisiae sgs1 mgt1 strain, active compounds read high
# Method in brief: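 Test agents were incubated with a DNA-repair-mutant yeast strain. Growth was then read and compared against vehicle-treated controls.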
# [9] = NCI Yeast Anticancer Drug Screen. Data for the CLN2oe strain (AID 163);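 note: 0% = growth of vehicle-only control cultures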; settings: S. cerevisiae CLN2oe strain, active compounds read high
# Method in brief: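 Strain altered in cell-cycle control, incubated with compound; growth compared to solvent-treated controls.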
# [10] = NCI Yeast Anticancer Drug Screen. Data for the cln2 rad14 strain (AID 165);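 note: 0% = growth equal to vehicle treated cultures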; settings: S. cerevisiae cln2 rad14 strain, active compounds read high
# Method in brief: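 The screen exposed genetically defined yeast (cln2 rad14) to test compounds and scored growth inhibition relative to vehicle-treated controls.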
# [11] = NCI Yeast Anticancer Drug Screen. Data for the bub3 strain (AID 167); settings: S. cerevisiae bub3 mutant strain, active compounds read high
# Method in brief: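 Mutant yeast screening strain plus compound; vehicle-treated cultures serve as the 0% inhibition reference.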
# [12] = NCI Yeast Anticancer Drug Screen. Data for the wt2 strain (AID 169); settings: S. cerevisiae wt2 strain growth inhibition, active compounds read high
# Method in brief: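 Steps: yeast strain treated with compound; growth recorded; inhibition calculated relative to cultures given vehicle alone.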
# [13] = NCI Yeast Anticancer Drug Screen. Data for the mlh1 strain (AID 171);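 note: 0% = growth of vehicle-treated control cultures of the same strain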; settings: S. cerevisiae mlh1 strain growth inhibition, active compounds read high
# Method in brief: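 Yeast screen: mutant strain plus compound, growth scored against vehicle control wells.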
# [14] = NCI Yeast Anticancer Drug Screen. Data for the sgs1 strain (AID 173);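 note: 0% = growth of vehicle-only control cultures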; settings: S. cerevisiae sgs1 mutant, active compounds read high
# Method in brief: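 Inhibition of yeast growth served as the measure. The mutant strain was treated with each compound, and growth was normalised to cultures receiving vehicle alone.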
# [15] = NCI Yeast Anticancer Drug Screen. Data for the mlh1 rad18 strain (AID 175); settings: S. cerevisiae mlh1 rad18 strain growth inhibition, active compounds read high
# Method in brief: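 Compound-treated yeast growth, normalised to vehicle controls. Strain bears defined DNA repair mutations.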
# [16] = NCI Yeast Anticancer Drug Screen. Data for the rad18 strain (AID 177); settings: S. cerevisiae rad18 mutant growth inhibition, active compounds read high
# Method in brief: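 Inhibition values reflect reduced yeast growth compared with vehicle-treated controls, using a strain engineered with a DNA damage repair defect.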
# [17] = at 5.0 µM (retest, dose inferred, filed as 0.5)
# [18] = at 50.0 µM (retest, dose inferred, filed as 5.0)
smiles,measurement,setting,value
CC(=O)ON=C1C=CC(=C(C#N)c2ccc(Cl)cc2)C=C1,growth inhibition,[1]; at 1.2 µM,1%
same,growth inhibition,[1]; at 3.7 µM,-1%
same,growth inhibition,[1]; at 11.0 µM,1%
same,growth inhibition,[1]; at 33.0 µM,22%
same,growth inhibition,[1]; at 100.0 µM,69%
same,growth inhibition,[2]; at 1.2 µM,0%
same,growth inhibition,[2]; at 3.7 µM,0%
same,growth inhibition,[2]; at 11.0 µM,4%
same,growth inhibition,[2]; at 33.0 µM,10%
same,growth inhibition,[2]; at 100.0 µM,61%
same,growth inhibition,[3]; at 1.2 µM,19%
same,growth inhibition,[3]; at 3.7 µM,38%
same,growth inhibition,[3]; at 11.0 µM,64%
same,growth inhibition,[3]; at 33.0 µM,91% (active)
same,growth inhibition,[3]; at 100.0 µM,96% (active)
same,growth inhibition,[4]; at 1.2 µM,0%
same,growth inhibition,[4]; at 3.7 µM,2%
same,growth inhibition,[4]; at 11.0 µM,4%
same,growth inhibition,[4]; at 33.0 µM,42%
same,growth inhibition,[4]; at 100.0 µM,77% (active)
same,growth inhibition,[5]; at 1.2 µM,0%
same,growth inhibition,[5]; at 3.7 µM,-3%
same,growth inhibition,[5]; [17],25%
same,growth inhibition,[5]; at 11.0 µM,-1%
same,growth inhibition,[5]; at 33.0 µM,9%
same,growth inhibition,[5]; [18],97% (active)
same,growth inhibition,[5]; at 50.0 µM,99.4% (active)
same,growth inhibition,[5]; at 100.0 µM,59%
same,growth inhibition,[6]; at 1.2 µM,-1%
same,growth inhibition,[6]; at 3.7 µM,0%
same,growth inhibition,[6]; [17],11%
same,growth inhibition,[6]; at 11.0 µM,1%
same,growth inhibition,[6]; at 33.0 µM,19%
same,growth inhibition,[6]; [18],99% (active)
same,growth inhibition,[6]; at 50.0 µM,99% (active)
same,growth inhibition,[6]; at 100.0 µM,59%
same,growth inhibition,[7]; at 1.2 µM,-3%
same,growth inhibition,[7]; at 3.7 µM,-4%
same,growth inhibition,[7]; at 11.0 µM,-1%
same,growth inhibition,[7]; at 33.0 µM,22%
same,growth inhibition,[7]; at 100.0 µM,98% (active)
same,growth inhibition,[8]; [17],41%
same,growth inhibition,[8]; [18],99% (active)
same,growth inhibition,[8]; at 50.0 µM,99.5% (active)
same,growth inhibition,[9]; at 1.2 µM,-3%
same,growth inhibition,[9]; at 3.7 µM,-8%
same,growth inhibition,[9]; at 11.0 µM,-1%
same,growth inhibition,[9]; at 33.0 µM,3%
same,growth inhibition,[9]; at 100.0 µM,56%
same,growth inhibition,[10]; [17],7%
same,growth inhibition,[10]; [18],98% (active)
same,growth inhibition,[10]; at 50.0 µM,77.1% (active)
same,growth inhibition,[11]; at 1.2 µM,-4%
same,growth inhibition,[11]; at 3.7 µM,-4%
same,growth inhibition,[11]; [17],3%
same,growth inhibition,[11]; at 11.0 µM,-5%
same,growth inhibition,[11]; at 33.0 µM,7%
same,growth inhibition,[11]; [18],75% (active)
same,growth inhibition,[11]; at 50.0 µM,56%
same,growth inhibition,[11]; at 100.0 µM,50%
same,growth inhibition,[12]; at 1.2 µM,1%
same,growth inhibition,[12]; at 3.7 µM,3%
same,growth inhibition,[12]; at 11.0 µM,9%
same,growth inhibition,[12]; at 33.0 µM,52%
same,growth inhibition,[12]; at 100.0 µM,86% (active)
same,growth inhibition,[13]; at 1.2 µM,4%
same,growth inhibition,[13]; at 3.7 µM,3%
same,growth inhibition,[13]; at 11.0 µM,9%
same,growth inhibition,[13]; at 33.0 µM,38%
same,growth inhibition,[13]; at 100.0 µM,74% (active)
same,growth inhibition,[14]; at 1.2 µM,2%
same,growth inhibition,[14]; at 3.7 µM,10%
same,growth inhibition,[14]; at 11.0 µM,16%
same,growth inhibition,[14]; at 33.0 µM,58%
same,growth inhibition,[14]; at 100.0 µM,95% (active)
same,growth inhibition,[15]; [17],29%
same,growth inhibition,[15]; [18],97% (active)
same,growth inhibition,[15]; at 50.0 µM,98.5% (active)
same,growth inhibition,[16]; at 1.2 µM,2%
same,growth inhibition,[16]; at 3.7 µM,1%
same,growth inhibition,[16]; at 11.0 µM,2%
same,growth inhibition,[16]; at 33.0 µM,19%
same,growth inhibition,[16]; at 100.0 µM,67%
O=C1C(Br)=C(c2ccccc2)O/C1=C/C(=O)c1ccc(Br)cc1,growth inhibition,[1]; at 1.2 µM,2%
same,growth inhibition,[1]; at 3.7 µM,6%
same,growth inhibition,[1]; at 11.0 µM,12%
same,growth inhibition,[1]; at 33.0 µM,26%
same,growth inhibition,[1]; at 100.0 µM,75% (active)
same,growth inhibition,[2]; at 1.2 µM,3%
same,growth inhibition,[2]; at 3.7 µM,5%
same,growth inhibition,[2]; at 11.0 µM,10%
same,growth inhibition,[2]; at 33.0 µM,16%
same,growth inhibition,[2]; at 100.0 µM,44%
same,growth inhibition,[3]; at 1.2 µM,9%
same,growth inhibition,[3]; at 3.7 µM,22%
same,growth inhibition,[3]; at 11.0 µM,59%
same,growth inhibition,[3]; at 33.0 µM,84% (active)
same,growth inhibition,[3]; at 100.0 µM,86% (active)
same,growth inhibition,[4]; at 1.2 µM,2%
same,growth inhibition,[4]; at 3.7 µM,5%
same,growth inhibition,[4]; at 11.0 µM,10%
same,growth inhibition,[4]; at 33.0 µM,36%
same,growth inhibition,[4]; at 100.0 µM,88% (active)
same,growth inhibition,[5]; at 1.2 µM,4%
same,growth inhibition,[5]; at 3.7 µM,5%
same,growth inhibition,[5]; [17],-21%
same,growth inhibition,[5]; at 11.0 µM,11%
same,growth inhibition,[5]; at 33.0 µM,18%
same,growth inhibition,[5]; [18],34%
same,growth inhibition,[5]; at 50.0 µM,24.2%
same,growth inhibition,[5]; at 100.0 µM,49%
same,growth inhibition,[6]; at 1.2 µM,-1%
same,growth inhibition,[6]; at 3.7 µM,5%

# — PubChem BioAssay (NCI)
